Measured values reported in PubChem BioAssay (NCATS).
Records with an inconclusive call do not appear. Activity calls are given as the source filed them. Unless noted, the call rests on the fitted dose curve; in most records, active means well fitted curve in the direction sought with a large enough effect; inconclusive means small, poorly fitted or top-dose-only effect, or another doubt; inactive means no such curve, though single readings can be large; an effect the other way counts as inactive or inconclusive.

Columns and labels:
[1] = target: Aldehyde dehydrogenase, mitochondrial (Homo sapiens) (UniProt P05091); assay: qHTS for Inhibitors of the Aldehyde Dehydrogenase Family (ALDH2) Confirmatory screens (AID 2061303; active means well fitted inhibition curve with a large enough effect; title and protocol of this record describe different tests; further: nearly all actives have a fitted effect of over 45% in size; further: potency means the concentration at half of the fitted maximal effect); details: ALDH inhibition qHTS; series mostly up to 45.4 µM
[2] = qHTS for Inhibitors of the Aldehyde Dehydrogenase Family (ALDH1A2, ALDH1A3, ALDH2, ALDH3A1) (AID 2061307); details: ALDH inhibition qHTS; series mostly up to 50.3 µM; further: nearly all actives have a fitted effect of over 50% in size; on Potency: test system not described further here; potency means the concentration at half of the fitted maximal effect
[3] = target: Aldehyde dehydrogenase, mitochondrial (Homo sapiens) (UniProt P05091); assay: qHTS for Inhibitors of the Aldehyde Dehydrogenase Family (ALDH2) Primary screen (AID 2061308); details: ALDH2 enzyme inhibition qHTS, 1536-well; series mostly up to 56 µM; further: nearly all actives have a fitted effect of over 55% in size; further: potency means the concentration at half of the fitted maximal effect
[4] = target: Retinaldehyde dehydrogenase 3 (Homo sapiens) (UniProt P47895); assay: qHTS for Inhibitors of the Aldehyde Dehydrogenase Family (ALDH1A3) Confirmatory screens (AID 2061311); details: ALDH inhibition qHTS; series mostly up to 46 µM; further: nearly all actives have a fitted effect of over 60% in size; further: potency means the concentration at half of the fitted maximal effect
[5] = target: Retinal dehydrogenase 2 (Homo sapiens) (UniProt O94788); assay: qHTS for Inhibitors of the Aldehyde Dehydrogenase Family (ALDH1A2) Confirmation screens (AID 2061314); details: ALDH1A2 enzyme inhibition qHTS confirmation; series mostly up to 45.9 µM; further: nearly all actives have a fitted effect of over 65% in size; further: potency means the concentration at half of the fitted maximal effect
[6] = target: Retinaldehyde dehydrogenase 3 (Homo sapiens) (UniProt P47895); assay: qHTS for Inhibitors of the Aldehyde Dehydrogenase Family (ALDH1A3) Primary screen (AID 2061315); details: ALDH inhibition qHTS; series mostly up to 56 µM
[7] = target: Aldehyde dehydrogenase 1A1 (Homo sapiens) (UniProt P00352); assay: qHTS for Inhibitors of the Aldehyde Dehydrogenase Family (ALDH1A1) Confirmatory screens (AID 2061316); details: ALDH inhibition qHTS; series mostly up to 47.3 µM; further: nearly all actives have a fitted effect of over 65% in size; further: potency means the concentration at half of the fitted maximal effect

Measured: Potency

O=C(NC1CCCc2c1cnn2-c1ccc(F)cc1F)c1ccncc1 (configuration not stated)
inactive: [1] | [2] | [3] | [4] | [5] | [6]

Cc1ccc(OCCn2c(CCNC(=O)c3ccccc3C(F)(F)F)nc3ccccc32)cc1
inactive: [1] | [2] | [3] | [4] | [5] | [6]

COc1ccc(CN2C(=O)c3ccccc3NC2c2ccc(OC)c(COc3ccc(NC(C)=O)cc3)c2)cc1 (configuration not stated)
active: [1] 17.8 µM | [2] 7.94 µM | [4] 2.24 µM | [5] 6.34 µM
inactive: [3] | [6]

C[C@@](Cc1ccccc1)(C(=O)O)N1C(=O)c2ccc(C(=O)O)cc2C1=O
inactive: [1] | [2] | [3] | [4] | [5] | [6] | [7]

NC(=O)C1CCN(c2nc(-c3ccc([N+](=O)[O-])cc3)cs2)CC1
active: [1] 25.1 µM | [2] 11.3 µM | [4] 22.5 µM | [5] 3.18 µM
inactive: [3] | [6]

O=[S+]([O-])(NCc1nccs1)c1ccc(Nc2nc(-c3ccccc3)cs2)cc1
inactive: [1] | [2] | [3] | [4] | [5] | [6]

O=C1NS(=O)(=O)c2cc3c(cc21)C(=O)NS3(=O)=O
inactive: [1] | [2] | [3] | [4] | [5] | [6]

N#CSc1cc(SC#N)c(N)nc1N
active: [1] 14.1 µM | [2] 5.62 µM | [3] 3.55 µM | [4] 10.1 µM | [5] 1.79 µM | [7] 0.896 µM
inactive: [6]

COc1ccc(C2Nc3ccccc3C(=O)N2Cc2ccc(Cl)cc2)cc1COc1ccc(NC(C)=O)cc1 (configuration not stated)
active: [1] 3.98 µM | [2] 2.25 µM | [4] 3.55 µM | [5] 12.7 µM
inactive: [3] | [6]

O=C1NC(=O)/C(=C/c2cccn2-c2ccc(P(O)O)cc2)N1
inactive: [1] | [2] | [3] | [4] | [5] | [6] | [7]

Cc1nc2ccccn2c1P(=O)(c1ccccc1)c1ccccc1
inactive: [1] | [2] | [3] | [4] | [5] | [6] | [7]

COc1cccc(OC2=NS(=O)(=O)c3ccccc32)c1
inactive: [1] | [2] | [3] | [4] | [5] | [6]

NC1CCN(c2cnc3c(O)ccc(C(=O)O)c3c2)CC1
active: [4] 20.1 µM | [5] 14.2 µM
inactive: [1] | [2] | [3] | [6]

O=C1c2ccccc2NC(c2ccc(-c3ccc(Br)cc3)o2)N1O (configuration not stated)
inactive: [6]
active: [1] 0.891 µM | [2] 11.3 µM | [3] 1 µM | [4] 12.7 µM | [5] 12.7 µM

Cc1ccc(-c2nccc(=O)n2CC(=O)NCCc2ccccc2)cc1
inactive: [1] | [2] | [3] | [4] | [5] | [6]

Fc1ccc(CSc2nc3ncc(Br)cc3[nH]2)cc1
inactive: [1] | [2] | [3] | [4] | [5] | [6] | [7]

C=CCNc1oc(-c2cccs2)nc1C#N
inactive: [1] | [2] | [3] | [4] | [5] | [6] | [7]

O=C(O)c1ccc(S(=O)(=O)N[C@H](Cc2ccccc2)C(=O)O)cc1
inactive: [1] | [2] | [3] | [4] | [5] | [6] | [7]

COc1cc(F)cc(F)c1[S+](=O)([O-])N1CCN([S+](=O)([O-])c2ccc3c(c2)OCCO3)CC1
inactive: [1] | [2] | [3] | [4] | [5] | [6] | [7]

Cc1ccc(S(=O)(=O)NC(N)=NCCC[C@@H](NC(=O)CNC(=O)c2ccccc2)C(=O)Nc2cc(C(F)(F)F)ccc2Cl)cc1
inactive: [1] | [2] | [3] | [4] | [5] | [6] | [7]

Cc1nnc(-c2cnn(C)c2N)n1CCCn1ccnc1
inactive: [1] | [2] | [3] | [4] | [5] | [6] | [7]

COC(=O)c1ccc2c(c1)S(=O)(=O)N=C2Sc1cc(C)ccc1C
active: [5] 14.2 µM
inactive: [1] | [2] | [3] | [4] | [6] | [7]

Cc1cccc(OC2=NS(=O)(=O)c3ccccc32)c1
inactive: [1] | [2] | [3] | [4] | [5] | [6] | [7]

CC(C)(C)c1ccc(SC2=NS(=O)(=O)c3ccccc32)cc1
inactive: [1] | [2] | [3] | [4] | [6] | [7]
active: [5] 12.7 µM
